Hits are enriched below; roughly 2.4% of the tested compounds scored in any of these assays.
CHT allo act – allosterically activates the human high affinity choline transporter. AID 488977. Q9GZV3. B-score at 10 µM. CHT-expressing cells, membrane potential dye, choline EC20; stronger effect = higher value; LV-AA mutant CHT in HEK293 cells. 0.49% of 310,000 active;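 active = initial fluorescence not abnormally high and integrated response B-score, plate-corrected, over 3 SD above library mean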
CHT inh – human CHT choline transport inhibition. Q9GZV3. CHT-expressing cells, membrane potential dye, choline response; stronger effect = lower value. B-score at 10 µM. 0.86% of 310,000 active. AID 488975;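 active = B-score over 3 SD under the library average, and starting fluorescence ratio not unusually high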;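 also: choline stimulus applied at its EC90 after an EC20 pre-addition; B-score computed on integrated fluorescence ratio after choline addition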
ANO1 block – mouse TMEM16A channel inhibition, primary screen. HEK293 TMEM16A/YFP iodide influx fluorescence, ionomycin. normalized B-score (activity score, 25-100; higher = stronger inhibition) at 10 µM. 1.2% of 310,000 active;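 active = ratio plate-corrected score three or more library SD toward inhibition, starting fluorescence score within five deviations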;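 also: score derived from kinetic fluorescence span divided by baseline fluorescence per well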
Target sequence (Q8BHY3 whole entry, looked up): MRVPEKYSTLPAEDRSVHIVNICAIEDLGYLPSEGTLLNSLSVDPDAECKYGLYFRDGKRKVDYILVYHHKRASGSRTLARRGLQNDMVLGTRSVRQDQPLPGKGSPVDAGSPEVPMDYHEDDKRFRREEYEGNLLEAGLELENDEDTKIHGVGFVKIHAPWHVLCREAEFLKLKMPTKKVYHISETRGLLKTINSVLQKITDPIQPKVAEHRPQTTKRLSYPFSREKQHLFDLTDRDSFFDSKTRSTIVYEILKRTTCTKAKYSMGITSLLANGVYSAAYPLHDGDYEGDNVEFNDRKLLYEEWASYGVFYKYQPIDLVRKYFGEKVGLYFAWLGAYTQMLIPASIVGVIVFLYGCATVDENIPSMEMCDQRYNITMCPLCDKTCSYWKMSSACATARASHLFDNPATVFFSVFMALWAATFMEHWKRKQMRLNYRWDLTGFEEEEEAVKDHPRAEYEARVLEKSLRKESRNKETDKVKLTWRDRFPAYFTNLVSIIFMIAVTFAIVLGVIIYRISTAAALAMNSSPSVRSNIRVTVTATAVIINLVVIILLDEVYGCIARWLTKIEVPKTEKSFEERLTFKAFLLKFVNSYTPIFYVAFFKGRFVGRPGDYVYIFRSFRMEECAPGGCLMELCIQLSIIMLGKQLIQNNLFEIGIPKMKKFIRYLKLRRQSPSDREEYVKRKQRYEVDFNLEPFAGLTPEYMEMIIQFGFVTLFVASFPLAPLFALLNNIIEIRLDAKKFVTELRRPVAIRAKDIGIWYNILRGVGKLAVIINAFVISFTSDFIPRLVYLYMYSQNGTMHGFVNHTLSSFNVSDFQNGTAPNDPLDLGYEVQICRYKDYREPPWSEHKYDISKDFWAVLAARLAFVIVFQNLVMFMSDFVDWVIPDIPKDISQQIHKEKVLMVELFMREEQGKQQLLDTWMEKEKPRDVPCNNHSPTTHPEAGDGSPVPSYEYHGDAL
ANO1 activ – activates or potentiates the mouse TMEM16A chloride channel; B-score at 10 µM; 0.3% of 340,000 active; HEK293 TMEM16A/YFP-H148Q/I152L, iodide quench fluorescence; stronger effect = lower value; Q8BHY3; AID 623877;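 active = fluorescence-ratio B-score plate-corrected deviation score at least 3 library SD below zero, with starting fluorescence score within 5 deviations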;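 also: channel opened by trigger with iodide after compound preincubation; score built on the fluorescence ratio of max minus min over baseline; more negative score means more quench and so TMEM16A activation or potentiation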
CHT inh conf – human CHT inhibition, confirmatory screen; shares compounds with CHT inh; CHT activity remaining % of control (stronger effect = lower value), % at 10 µM; CHT-expressing cells, choline membrane potential dye; LV-to-AA substituted CHT, HEK293 cells; 70% of 2,400 active; AID 493221;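 active = choline transporter activity left, mean of duplicates at 10 µM, below buffer-only control mean minus 3 SD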;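 also: depolarization triggered by choline at its EC90 following an EC20 pre-addition; 0% = hemicholinium-3 full block and 100% = buffer-only control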
HEK293 CHT ctr – counter-screen for CHT inhibitors: effect in parental HEK293 cells; shares compounds with CHT inh; membrane potential dye, choline response; active = decrease or increase beyond buffer ±3SD; membrane potential ratio readout (active if shifted either direction beyond buffer ±3SD; no single direction) at 10 µM; 4% of 2,400 active; AID 493222;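 also: parental cells lack the transporter so any hit is non-specific; ratio is peak minus trough fluorescence over baseline after EC90 choline challenge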
CHT activ conf – human CHT activation, confirmatory screen | 91% of 2,500 active | CHT-expressing cells, membrane potential dye fluorescence (FDSS); % of choline EC20–EC90 response window; HEK293 expressing CHT LV-AA mutant; choline added at its EC20 | shares compounds with CHT allo act | activation, % at 10 µM;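 active = primary screen active, with duplicate mean activation above negative control mean plus 3 SD, cut at about 11% in these data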
HEK293 MP dye – activity in parental HEK293 cells lacking CHT; shares compounds with CHT allo act; membrane potential dye fluorescence (FDSS); measured after EC20 choline addition; ratio readout change at 10 µM, hits read low; 62% of 2,500 active;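 active = duplicate-averaged ratio beyond 3 SD from buffer wells, up or down, though filed actives are nearly all decreases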
TMEM16A reconf – TMEM16A (mouse) chloride channel inhibition, re-confirmation. shares compounds with ANO1 block. HEK293 TMEM16A/YFP-H148Q, iodide quench fluorescence; ionomycin added to raise cell calcium. inhibition, % at 10 µM. 39% of 2,300 active;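 active = mean duplicate percent inhibition, scaled so buffer wells are 0 and the reference blocker 100, over three buffer SD above buffer mean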
TMEM16A Ca cntr – alters calcium mobilization in TMEM16A HEK293 cells, counter-screen | shares compounds with ANO1 block | TMEM16A/YFP HEK293, Fluo4 calcium mobilization | calcium response (% of ionomycin), % at 10 µM | 2% of 2,300 active | AID 652231;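 active = duplicate-averaged calcium signal over 20% of the ionomycin maximum, relative to buffer baseline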;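 also: each well's signal is peak minus trough fluorescence divided by its pre-addition baseline; 0% = buffer wells and 100% = ionomycin wells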
YFP-HEK293 quench – counter-screen for TMEM16A inhibitors: effect in parental YFP-HEK293 cells. shares compounds with ANO1 block. iodide YFP quench, ionomycin. YFP ratio F(max-min)/F0 at 10 µM. 2,300 tested, under 10 active. AID 652233;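 active = yellow fluorescent protein signal ratio exceeding the buffer control mean by over 5 SD of those controls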;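 also: ratio is mean of duplicate wells from kinetic YFP trace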
ClC-1 inh – blocks the rat ClC-1 voltage-dependent chloride channel; 2,300 tested, under 10 active; shares compounds with ANO1 block; CHO ClC-1-YFP, iodide influx fluorescence quench; iodide control reads 0, buffer control 100; ratio percent, % at 10 µM;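 active = duplicate-mean ratio percent above the mean of iodide-only control wells, which defines zero, plus 5 of their SD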;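 also: higher percent means stronger block of ClC-1 iodide influx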
* = called active by the depositor; i = inactive; · = no result given; ! = not confirmed by another sample.

SMILES	CHT allo act	CHT inh	ANO1 block	ANO1 activ	CHT inh conf	HEK293 CHT ctr	others
COC(=O)C1=C(c2c(C)noc2C)C[C@@H]2CC[C@H]1N2C(=O)NCc1ccc(C(F)(F)F)cc1	·	·	·	i	·	·
CCOc1ccc(-n2c(O)c(C=NCCN(CC)CC)c(=O)[nH]c2=O)cc1	i	-6.3*	i	i	i	i
Cc1c(C(=O)O)cc(-c2ccccc2)n1Cc1ccccc1	i	-6.3*	i	i	7.3%*	-35*
COc1cc2c3c(c1OC)-c1cc(O)ccc1CC3NCC2 (stereo not given)	i	i	i	i	·	·	CHT activ conf=48*;HEK293 MP dye=-42*
O=C1NC(=O)C(=Cc2coc3ccccc3c2=O)C(=O)N1	i	-9.5*	i	i	46%*	i
CCOc1ccc(-n2c(-c3ccoc3)nc3ccccc3c2=O)cc1	i	i	i	i	·	·
CC(=O)O[C@@H]1/C=C/[C@](C)(O)C[C@@H](C)C/C=C/[C@H]2[C@@H]3O[C@]3(C)[C@@H](C)[C@H]3[C@H](Cc4ccccc4)NC(=O)[C@@]312	i	-5.1*	i	·	71%*	i
Cc1cccc(CCNCc2cc3cccc(C)c3[nH]c2=O)c1	i	-12*	i	i	8.5%*	i
Clc1ccc(C(Cn2ccnc2)OCc2csc3c(Cl)cccc23)c(Cl)c1 (stereo not given)	i	i	i	i	·	·
C=CC(=O)NCNC(=O)C=C	·	·	·	i	·	·
O=P1(Nc2cccnc2)COc2ccccc2OC1	i	i	i	i	·	·
CC(C)(C)C(=O)O[C@H]1CC[C@@]2(C)C(=CC(=O)C3C2CC[C@]2(C)C(=O)CCC32)C1 (stereo not given in full)	·	·	·	i	·	·
CCOC(=O)c1c(N)n(CCN2CCCCC2)c2nc3ccccc3nc12	i	i	i	i	·	·	CHT activ conf=29*;HEK293 MP dye=-42*
Nc1cccc2c1Cc1cc([N+](=O)[O-])ccc1-2	·	·	·	i	·	·
CCC(C)N1C(=O)/C(=C/c2ccc3c(c2)CCN3CCCCl)C(=O)NC1=S (stereo not given)	i	-5.9*	i	i	i	i
Cc1ccc(-c2cc(-c3ccc(C)cc3)[n+](-c3ccccc3)c(-c3ccc(C)cc3)c2)cc1	i	-5.5*	100*	i	66%*	3.5*
CC(C)(C)NCC(O)c1cc(Cl)c(N)c(Cl)c1 (stereo not given)	i	-5.1*	i	i	37%*	i
CN1CCN(c2ncnc3c2cnn3C)CC1	i	i	i	i	·	·	CHT activ conf=52*;HEK293 MP dye=-59*
Cc1cccc(N2CCc3c2nc2ccccc2c3N)c1	i	-9.3*!	i	i	56%*	i	CHT activ conf=33*;HEK293 MP dye=-56*
Cc1cc(N2CCOCC2)nc2ccc(NC(=O)CCC(=O)N3CCC4(CC3)OCCO4)cc12	i	i	i	i	·	·	CHT activ conf=53*;HEK293 MP dye=-38*
O=c1[nH]c(=S)n(-c2ccccc2Cl)c(O)c1C=NCCN1CCNCC1	i	i	i	i	·	·
CCc1nc2ccc(N3CCN(C)CC3)cc2nc1CC	i	i	i	i	·	·
CCOc1cc2[nH]c(=S)n(CCCC(=O)N3CCC4(CC3)OCCO4)c(=O)c2cc1OCC	i	i	i	i	·	·
CCOC(=O)C1CCN(/C=C2/C(=O)NC(=O)N(c3cccc(C)c3C)C2=O)CC1	i	i	i	i	·	·
CCNC(=O)C1OC(n2cnc3c(N)ncnc32)C(O)C1O (stereo not given)	i	-6.7*	i	i	33%*	i
SMILES	CHT allo act	CHT inh	ANO1 block	ANO1 activ	CHT inh conf	HEK293 CHT ctr	others
CC[N+](CC)(CC#CCO)CC#Cc1ccccc1	i	-8.6*	i	i	35%*	i
Cc1[nH]n(-c2ccccc2)c(=O)c1C(c1ccc([N+](=O)[O-])cc1)c1c(C)[nH]n(-c2ccccc2)c1=O	i	-6.2*	i	i	36%*	i
CCc1cc2c(N3CCN(C)CC3)ncnc2s1	i	i	i	i	·	·
CCC(=NCCc1ccccc1)c1c(O)n(C)c(=O)n(C)c1=O	i	-5.6*	25*	i	53%*	i	TMEM16A reconf=i;TMEM16A Ca cntr=i;YFP-HEK293 quench=-1.1;ClC-1 inh=-6
Cc1ccc(-c2cc(-c3ccc(C)cc3)[n+](-c3ccc(C(=O)[O-])cc3)c(-c3ccc(C)cc3)c2)cc1	9.7*	i	i	i	·	·	CHT activ conf=12*;HEK293 MP dye=-35*
OC(c1ccc(F)cc1)C(c1ccccc1)N1CCOCC1 (stereo not given)	i	i	i	i	·	·
CC(C)Oc1cccc(NC(=O)c2cccn(Cc3ccc4c(c3)OC(F)(F)O4)c2=O)c1	i	i	i	i	·	·
C(#CCN1CCOCC1)COCC#Cc1ccccc1	i	i	i	i	·	·
COC(=O)C1=C(c2cccc(OCc3ccccc3)c2)C[C@@H]2CC[C@H]1N2C(=O)NCCCc1ccccc1	·	·	·	i	·	·
CCCCn1c(=O)c(C(=O)NCc2ccc(Cl)cc2)c(O)c2ccccc21	i	i	i	i	·	·
Cn1cnnc1Sc1cc(N2CCNCC2)ccc1[N+](=O)[O-]	i	i	i	i	·	·
CC#CP(=O)(OC)C(O)(CF)c1ccccc1 (stereo not given)	i	i	i	i	·	·
